Read-out in experiment [1]: Collagen I, COL1A1 (gene 1277)
The experiment in a line: BSK_hDFCGF_CollagenI: BioMAP Diversity Plus: hDFCGF Assay for Collagen I Biomarker Activity (AID 2284250). Conditions: primary human foreskin fibroblasts. In a few lines: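 Human skin primary fibroblasts dosed with test chemical, harvested at 24 h, Collagen I quantified by ELISA; parallel SRB staining (0.1% SRB after 10% TCA fixation, 560 nm) tracked cytotoxicity.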

Read-out in experiment [2]: Interferon-inducible T-cell alpha chemoattractant (ITAC), CXCL11 (gene 6373)
Put plainly: BSK_hDFCGF_ITAC: BioMAP Diversity Plus: hDFCGF Assay for Interferon-inducible T-cell alpha chemoattractant (ITAC) Biomarker Activity (AID 2284251). Particulars: primary human foreskin fibroblasts. The procedure, abridged: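 Fibroblasts (human foreskin, primary) are treated with chemical, cultured 24 h, then assayed for I-TAC by ELISA. Overt toxicity is checked in parallel cultures by sulforhodamine B staining of total protein at the same time point.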

Read-out in experiment [3]: Plasminogen activator inhibitor-1 (PAI1), SERPINE1 (gene 5054)
The experiment in a line: BSK_KF3CT_PAI1: BioMAP Diversity Plus: KF3CT Assay for Plasminogen activator inhibitor-1 (PAI1) Biomarker Activity (AID 2284252). Conditions: primary human keratinocytes with fibroblasts. The procedure, abridged: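 ELISA read-out of PAI-1 taken 24 h after chemical treatment of a human skin primary co-culture of keratinocytes and foreskin fibroblasts. Increases over DMSO-treated wells defined activity.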

Read-out in experiment [4]: Monocyte Chemoattractant Protein-1 (MCP1), CCL2 (gene 6347)
The experiment in a line: BSK_IMphg_MCP1: BioMAP Diversity Plus: IMphg Assay for Monocyte Chemoattractant Protein-1 (MCP1) Biomarker Activity (AID 2284253). Particulars: primary human endothelial cells with macrophages. In a few lines:
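Human venular endothelial cells co-cultured with macrophages; MCP-1 measured by ELISA 24 hours post-dose and fitted against DMSO. Cytotoxicity monitored by SRB total-protein staining in parallel cultures.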

Read-out in experiment [5]: Interleukin-8 (IL8), CXCL8 (gene 3576)
The experiment in a line: BSK_KF3CT_IL8: BioMAP Diversity Plus: KF3CT Assay for Interleukin-8 (IL8) Biomarker Activity (AID 2284254). Conditions: primary human keratinocytes with fibroblasts. In a few lines:
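Chemicals were added to co-cultured human keratinocytes and foreskin fibroblasts, incubated 24 h, then IL-8 was quantified by ELISA. Cytotoxicity was tracked by sulforhodamine B total-protein staining in parallel cultures.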

Read-out in experiment [6]: Macrophage Inflammatory Protein-1 Alpha (MIP1a), CCL3 (gene 6348)
Put plainly: BSK_IMphg_MIP1a: BioMAP Diversity Plus: IMphg Assay for Macrophage Inflammatory Protein-1 Alpha (MIP1a) Biomarker Activity (AID 2284255). Particulars: primary human endothelial cells with macrophages. The procedure, abridged: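 Co-culture of human venular endothelial cells and macrophages exposed to compounds for 24 h; MIP-1a measured by ELISA relative to DMSO. Cytotoxicity assessed in parallel cultures by sulforhodamine B total-protein staining at 560 nm.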

Read-out in experiment [7]: Plasminogen activator inhibitor-1 (PAI1), SERPINE1 (gene 5054)
Put plainly: BSK_MyoF_PAI1: BioMAP Diversity Plus: MyoF Assay for Plasminogen activator inhibitor-1 (PAI1) Biomarker Activity (AID 2284256).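 For outcome: PAI-1 protein level measured by ELISA in fibroblast cultures; PAI-1 read 24 h after compound addition.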 Conditions: primary human lung fibroblasts. In a few lines: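 Primary human lung fibroblasts are dosed and incubated 24 h. PAI-1 is then measured by ELISA, while parallel cultures undergo SRB staining for overt cytotoxicity. Increases over DMSO define activity.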

Read-out in experiment [8]: CD69, CD69 (gene 969)
The experiment in a line: BSK_IMphg_CD69: BioMAP Diversity Plus: IMphg Assay for CD69 Biomarker Activity (AID 2284257). Particulars: primary human endothelial cells with macrophages. In a few lines: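 Human venular endothelial cells co-cultured with macrophages; CD69 quantified by ELISA 24 h after compound addition. Activity fitted in the positive direction relative to DMSO baseline; cytotoxicity tracked in parallel cultures via SRB total-protein staining.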

Read-out in experiment [9]: Eotaxin 3, CCL26 (gene 10344)
The experiment in a line: BSK_BF4T_Eotaxin3: BioMAP Diversity Plus: BF4T Assay for Eotaxin 3 Biomarker Activity (AID 2284258). Particulars: primary human bronchial epithelial cells with fibroblasts. The procedure, abridged: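 Co-culture of human bronchial epithelial cells and dermal fibroblasts, exposed to chemicals for 24 h versus DMSO. Eotaxin-3 quantified by ELISA; cytotoxicity checked in parallel cultures by sulforhodamine B total-protein staining.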

Read-out in experiment [10]: Monocyte Chemoattractant Protein-1 (MCP1), CCL2 (gene 6347)
The experiment in a line: BSK_BF4T_MCP1: BioMAP Diversity Plus: BF4T Assay for Monocyte Chemoattractant Protein-1 (MCP1) Biomarker Activity (AID 2284259). Conditions: primary human bronchial epithelial cells with fibroblasts. The procedure, abridged:
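Co-culture of bronchial epithelial cells and dermal fibroblasts dosed with chemical; MCP-1 measured by ELISA 24 h later. Activity fitted in positive direction versus DMSO; cytotoxicity checked by SRB staining in parallel cultures.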

Read-out in experiment [11]: Intercellular Adhesion Molecule 1 (ICAM1), ICAM1 (gene 3383)
Put plainly: BSK_BF4T_ICAM1: BioMAP Diversity Plus: BF4T Assay for Intercellular Adhesion Molecule 1 (ICAM1) Biomarker Activity (AID 2284260). Conditions: primary human bronchial epithelial cells with fibroblasts. The procedure, abridged:
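Co-culture of human bronchial epithelial cells and dermal fibroblasts exposed 24 h to chemical; cell-surface ICAM-1 quantified by ELISA. Parallel SRB total-protein staining assessed cytotoxicity; activity fitted relative to DMSO.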

Read-out in experiment [12]: Interleukin-8 (IL8), CXCL8 (gene 3576)
The experiment in a line: BSK_MyoF_IL8: BioMAP Diversity Plus: MyoF Assay for Interleukin-8 (IL8) Biomarker Activity (AID 2284261). Particulars: primary human lung fibroblasts. In a few lines: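 IL-8 levels were measured by ELISA in human lung fibroblasts harvested 24 h after compound addition. Responses were analysed as gain of signal over the DMSO baseline.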

Read-out in experiment [13]: CD90, THY1 (gene 7070)
The experiment in a line: BSK_BF4T_CD90: BioMAP Diversity Plus: BF4T Assay for CD90 Biomarker Activity (AID 2284262). Conditions: primary human bronchial epithelial cells with fibroblasts. In a few lines: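 Co-culture of human bronchial epithelial cells and dermal fibroblasts, 24 h compound exposure. Cell-surface CD90 measured by ELISA relative to DMSO; parallel SRB total-protein staining for cytotoxicity.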

Read-out in experiment [14]: Interleukin-8 (IL8), CXCL8 (gene 3576)
The experiment in a line: BSK_BF4T_IL8: BioMAP Diversity Plus: BF4T Assay for Interleukin-8 (IL8) Biomarker Activity (AID 2284263). Conditions: primary human bronchial epithelial cells with fibroblasts. The procedure, abridged:
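Human bronchial epithelial cells with dermal fibroblasts co-culture; IL-8 measured by ELISA 24 hours after dosing, fitted vs DMSO. Cytotoxicity tracked in parallel cultures by SRB total-protein staining.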

Read-out in experiment [15]: Interleukin-1 alpha (IL1a), IL1A (gene 3552)
The experiment in a line: BSK_BF4T_IL1a: BioMAP Diversity Plus: BF4T Assay for Interleukin-1 alpha (IL1a) Biomarker Activity (AID 2284264). Conditions: primary human bronchial epithelial cells with fibroblasts. The procedure, abridged:
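Human bronchial epithelial cells co-cultured with dermal fibroblasts, dosed and read at 24 h. Secreted/surface IL-1α quantified by ELISA; gain-of-signal fitted relative to DMSO baseline. Parallel SRB total-protein staining tracked cytotoxicity.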

Read-out in experiment [16]: Decorin, DCN (gene 1634)
The experiment in a line: BSK_MyoF_Decorin: BioMAP Diversity Plus: MyoF Assay for Decorin Biomarker Activity (AID 2284265). Particulars: primary human lung fibroblasts. In a few lines:
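Compound is added to lung fibroblast cultures; cells incubate 24 h; decorin is then measured by ELISA; the response is analysed upward against DMSO controls.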

Read-out in experiment [17]: KRT18 (gene 3875)
The experiment in a line: BSK_BF4T_Keratin818: BioMAP Diversity Plus: BF4T Assay for Keratin 818 Biomarker Activity (AID 2284266). Particulars: primary human bronchial epithelial cells with fibroblasts. In a few lines: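 Co-culture of human bronchial epithelial cells and dermal fibroblasts, chemical exposure 24 h. Keratin 8/18 measured by ELISA; positive-direction fit vs DMSO. SRB total protein run in parallel cultures for cytotoxicity.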

Experiment [18] is described as follows: BSK_MyoF_SRB: Viability Assessment in the BioMAP Diversity Plus: MyoF Assay (AID 2284267).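 Note: total protein by SRB absorbance in parallel cultures as cytotoxicity measure.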 Conditions: primary human lung fibroblasts. In a few lines:
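Read-out is SRB absorbance at 560 nm, reflecting total protein in parallel lung fibroblast cultures harvested 24 h after compound addition. Cells were TCA-fixed (10%) and stained with 0.1% SRB; activity is referenced to DMSO.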

Read-out in experiment [19]: Matrix Metallopeptidase 1 (MMP1), MMP1 (gene 4312)
The experiment in a line: BSK_MyoF_MMP1: BioMAP Diversity Plus: MyoF Assay for Matrix Metallopeptidase 1 (MMP1) Biomarker Activity (AID 2284268). Conditions: primary human lung fibroblasts. The procedure, abridged:
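Lung fibroblast cultures were dosed with test chemicals and, after 24 h, MMP1 levels were measured by ELISA; responses were referenced to DMSO and analysed for increases.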

Read-out in experiment [20]: TIMP metallopeptidase inhibitor 1 (TIMP1), TIMP1 (gene 7076)
The experiment in a line: BSK_MyoF_TIMP1: BioMAP Diversity Plus: MyoF Assay for TIMP metallopeptidase inhibitor 1 (TIMP1) Biomarker Activity (AID 2284269). Conditions: primary human lung fibroblasts. The procedure, abridged: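 ELISA read-out of TIMP-1 from primary human lung fibroblast cultures 24 h after compound dosing; gain of signal relative to DMSO vehicle baseline defines activity.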

Several values for one entry are separate records, joined by “and”; a condition that tells them apart may be missing. Equal values may be shown once. Where a structure was tested more than once in an assay, its records may differ in their call. Activity calls are given as the source filed them. Rule for the calls: active = hit-call score of the fitted dose curve at least 0.9, where 1 is the maximum; inactive = score below 0.9.

For the compound `OCCCC(F)(F)C(F)(F)C(F)(F)C(F)(F)C(F)(F)C(F)(F)C(F)(F)C(F)(F)F`, the result in experiment [1] and in [19] was inactive. Moreover, the AC50 was 7.67 µM (active) and 5.74 µM (active) in [2]; 12.7 µM (active) and 9.08 µM (active) in experiment [3]; 18.5 µM (active) and 21.1 µM (active) in experiment [4]; 17.1 µM (active) and 13.7 µM (active) in experiment [5]; 41 µM (active) and 56.7 µM (active) in [6]; 16.5 µM (active) and 11.1 µM (active) in experiment [7]. Besides, the AC50 in [8] is 40.1 µM (active) and 48.6 µM (active); in experiment [9] it was 24.7 µM (active) and 24.9 µM (active); in experiment [10] it was 21.6 µM (active) and 18 µM (active); in experiment [11], 23.2 µM (active) and 34.2 µM (active); in [12], 11.9 µM (active) and 9.9 µM (active); in experiment [13], 20.6 µM (active) and 19.2 µM (active). Besides, the AC50 in experiment [14] is 47.9 µM (active) and 24.3 µM (active); in experiment [15], 46.4 µM (active) and 45.7 µM (active); in experiment [16], 16.4 µM (active) and 14.4 µM (active); in experiment [17] it was 47.1 µM (active) and 33.9 µM (active); in experiment [18], 12.9 µM (active) and 12.4 µM (active); in experiment [19], 16.3 µM (active). The AC50 in experiment [20] is 14.5 µM (active) and 13.7 µM (active).
As for `CN(C(=O)C(F)(F)C(F)(F)C(F)(F)F)[Si](C)(C)C`, the result in experiment [1], in experiment [2], in [3], in experiment [4], in experiment [5] and in experiment [6] was inactive. The result in [7], in experiment [8], in [9], in [10], in experiment [11] and in experiment [12] was inactive. The result in experiment [13], in experiment [14], in experiment [15], in [16], in [17] and in [18] was inactive. Further, the outcome in [19] and in [20] was inactive.
As for `O=C(O)C(F)(F)C(F)(F)C(F)(F)C(F)(F)C(F)(F)C(F)(F)C(F)F`, the result in experiment [1], in [3], in experiment [4], in [5], in experiment [6] and in experiment [7] was inactive. For the same compound, the result in experiment [8], in experiment [9], in experiment [10], in experiment [11], in experiment [12] and in experiment [13] was inactive. The outcome in [14], in experiment [15], in experiment [16], in experiment [17], in [18] and in experiment [19] was inactive. Besides, in [20], the result was inactive. For the same compound, the AC50 in [5] is 17.2 µM (active).
Regarding `NC(=O)C(F)(F)C(F)(F)C(F)(F)C(F)(F)C(N)=O`, the result in experiment [1], in [2], in experiment [3], in [4], in experiment [5] and in experiment [6] was inactive. Also, the outcome in [7], in [8], in [9], in [10], in experiment [11] and in experiment [12] was inactive. For the same compound, the result in [13], in experiment [14], in experiment [15], in [16], in experiment [17] and in experiment [18] was inactive. In addition, the result in experiment [19] and in experiment [20] was inactive.
Take `CNS(=O)(=O)C(F)(F)C(F)(F)C(F)(F)C(F)(F)C(F)(F)C(F)(F)C(F)(F)C(F)(F)F`: the outcome in experiment [1], in [3], in experiment [4], in experiment [6], in [7] and in experiment [8] was inactive. Besides, the outcome in experiment [10], in experiment [11], in [12], in [13], in [14] and in experiment [15] was inactive. In addition, the outcome in [16], in experiment [17], in [18], in experiment [19] and in experiment [20] was inactive. For the same compound, the AC50 in [3] is 7.81 µM (active); in [5] it was 8.13 µM (active) and 9.41 µM (active); in [9] it was 3.88 µM (active) and 220 nM (active); in [12], 9.75 µM (active); in experiment [14], 46.3 µM (active).

What is called AC50 is the midpoint of the concentration-response curve, whichever way the signal moves.
